# Molecular target: Calmodulin-1 (Homo sapiens) (UniProt P0DP23)
# Assay: small molecules binding Ca-loaded calmodulin-1 – biochemical, small-molecule microarray, Cy5-labelled CALM1, plus calcium, artefact control for SMM control-protein annotation, profiling panel (AID 1112);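 further: score merges spot fluorescence with signal to noise from triplicate slides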
# Conditions: Cy5-CALM1 binding fluorescence, higher = more signal
row,Compound,composite z-score
1,COc1ccc([Si](C)(C)[C@H]2[C@H](CC(=O)N3CCC[C@H]3CO)O[C@@]3(C(=O)N(Cc4ccc(N5CCC5=O)cc4)c4ccccc43)[C@@H]2C)cc1,0.0623
2,C=CCNC(=O)[C@H]1[C@@H]2C(=O)O[C@@H](c3ccccc3)[C@@H](c3ccccc3)N2[C@@H](c2ccc(OCCO)cc2)[C@]12C(=O)Nc1ccc(C#CCNC(N)=O)cc12,1.15
3,C=CCC(OC(C)=O)[C@@H]1[C@@H](N(Cc2cccc3ccccc23)C(=O)Cc2ccc(F)cc2)c2cc(OCCCO)ccc2N1C(=O)c1ccc(-c2ccccc2)cc1 (some centres not stated),0.992
4,CC1CC/C=C\[C@H]2OC34C=CCN(CCN5CCOCC5)C(=O)[C@H]3N(C(C)CO)C(=O)[C@@H]4C2C(=O)O1 (some centres not stated),-1.4
5,C=CCN1C(=O)[C@]2(O[C@H](CCO)[C@@H]([Si](C)(C)c3ccc(OC)cc3)[C@@H]2C)c2cc(N3C(=O)COc4ccccc43)ccc21,0.325
6,CN(C)C(=O)[C@]1(CCS(=O)(=O)c2ccccc2)N=C(c2ccc(OCCCO)cc2)O[C@@H]1c1ccccc1,0.513
7,Cc1ccccc1C(O)C1C=CC2C(=O)NC(=O)C2N1Nc1ccc(Cl)cc1Cl (configuration not stated),1.13
8,O=C1c2ccccc2[C@](Cc2ccccc2I)(C(=O)NC2CC2)[C@H](c2ccc(CO)cc2)N1Cc1ccccc1C(F)(F)F,-0.541
9,Cc1ccc(C(C)CC(O)C2C=CC3C(=O)N(c4ccccc4)C(=O)C3N2Nc2ccc(C#N)cc2)o1 (configuration not stated),0.314
10,COc1ccc([Si](C)(C)[C@H]2[C@H](CCO)O[C@@]3(C(=O)N(Cc4ccccc4)c4ccc(N5C(=O)c6ccccc6Oc6ccccc65)cc43)[C@@H]2C)cc1,0.773
11,COCCOC(=O)N1C(=O)[C@@]2(c3cc(C#CC4=CCCCC4)ccc31)[C@H](C(=O)N1CCCCCCC1)[C@H]1C(=O)O[C@H](c3ccccc3)[C@H](c3ccccc3)N1[C@@H]2c1ccc(OCCO)cc1,1.04
12,CC(C)[C@H]1NC(=O)[C@@]23C(=O)N[C@@H](Cc4ccccc4)C2[C@H](C)[C@@]2(C)O[C@H]2C3/C=C/C/C=C\CNC(=O)[C@H](Cc2ccccc2)NC1=O (some centres not stated),-0.584
13,CC(C)=CCCC(C)=CC(O)C1C=CC2C(=O)N(c3ccccc3)C(=O)C2N1Nc1ccccc1F (configuration not stated),-0.132
14,CC(C)C[C@@H]1NC(=O)CNC(=O)[C@@]23C(=O)N[C@@H](Cc4ccccc4)C2[C@H](C)[C@@]2(C)O[C@H]2C3/C=C/C/C=C\CNC1=O (some centres not stated),-0.825
15,COC(=O)[C@@]1(Cc2ccc(F)cc2)[C@H]2c3cc(C(=O)N(C)C)n(Cc4ccc(O)c(OC)c4)c3C[C@H]2CN1C(=O)c1ccccc1,-0.0337
16,C=C(COC)C(=O)CC[C@@H](OC(=O)c1cccnc1)c1ccccc1OCCO,-0.497
17,CN(C)CCCNC(=O)[C@@H]1c2ccccc2C(=O)N(C2CCCCC2)[C@H]1c1ccc(CO)cc1,-0.179
18,COc1cc(NN2C(C(O)c3ccc(I)cc3)C=CC3C(=O)N(c4ccccc4)C(=O)C32)cc(OC)c1OC (configuration not stated),0.663
19,Cc1ccc([C@H]2C(C(=O)O)=C[C@@H](C(C)(C)C)N2S(=O)(=O)c2ccc(C)cc2)cc1,0.516
20,CC(C)OC(=O)CC(=O)CC(O)c1ccc([N+](=O)[O-])cc1 (configuration not stated),-0.833
21,NC(=O)N1C(=O)C2C(C1=O)C1C=C(CCCO)C2C(C2CC2)N1Cc1cccc(OC(F)(F)F)c1 (configuration not stated),0.2
22,CC(CO)N1C(=O)[C@@H]2[C@H]3C(=O)OCC=C[C@H]3OC23C=CCN(c2ccc(Cl)cc2)C(=O)[C@@H]13 (some centres not stated),-0.934
23,NC(=O)[C@@H]1[C@H]2C(=O)O[C@H](c3ccccc3)[C@H](c3ccccc3)N2[C@H](c2ccc(OCCO)cc2)[C@@]12C(=O)Nc1ccc(C#CCCO)cc12,0.209
24,CCOC(=O)C[C@H]1[C@H](OC(=O)c2ccc(C(=O)c3ccccc3)cc2)[C@@H](NC(=O)CC(C)C)c2cc(OCCCO)ccc2N1C(=O)Cc1ccc(OC)cc1,0.263
25,COCCCNC(=O)[C@@]1(c2ccc([N+](=O)[O-])cc2)CC(=O)N(CC23CC4CC(CC(C4)C2)C3)[C@@H]1c1ccc(CO)cc1I,0.729
26,C=C(/C(=C/C[C@@H](OC(C)=O)c1ccc(CO)o1)c1cc(C(=O)OC)ccc1OC)C(C)C,-0.657

# Tested on: not listed separately
# Assay: probe aWnt5a binding to arrayed compounds – biochemical, biotinylated probe, 635/667 nm fluorescence, primary screen (AID 1113);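 further: score merges 667 nm fluorescence intensity with signal-to-noise per printed feature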
# Conditions: small-molecule microarray, higher = more signal
row,Compound,composite z-score
1,Cc1nc2cc(Br)ccc2c(=O)n1Cc1cccc(O)c1,-0.0263
2,C=C[C@@H](C)[C@H](O)c1ccc(OCCO)cc1,-0.262
3,C=CCN1C(=O)[C@]2(O[C@H](CCO)[C@@H]([Si](C)(C)c3ccc(OC)cc3)[C@@H]2C)c2cc(NC(=O)c3ccc(OC)cc3)ccc21,-0.102
4,CCOC(=O)C[C@H]1[C@H](OC(=O)c2cc3ccccc3oc2=O)[C@@H](NC(=O)c2ccc3ccccc3c2)c2cc(OCCCO)ccc2N1C(=O)Cc1ccc(OC)cc1,-0.0648
5,COc1ccc(C#Cc2ccc3c(c2)[C@]2(C(=O)N3)[C@H](c3ccc(OCCO)cc3)N3[C@H](c4ccccc4)[C@H](c4ccccc4)OC(=O)[C@H]3[C@@H]2C(=O)N2CCc3cc(OC)c(OC)cc3C2)cc1,-0.0215
6,COC(=O)c1c2oc(c1C(=O)OC)C(=O)N1CCC[C@H]1Cn1nncc1CN(Cc1ccccc1)C(=O)N[C@H](CO)CC2,-0.0738
7,COC(=O)C(CC#Cc1ccc2c(c1)[C@]1(C(=O)N2)[C@H](c2ccc(O)cc2)N2[C@H](c3ccccc3)[C@H](c3ccccc3)OC(=O)[C@H]2[C@@H]1C(=O)N1CCCCCCC1)C(=O)OC,0.593
8,C=C[C@H](C)[C@H](OC(=O)Nc1ccc(OC)cc1)c1ccc(OCCO)cc1,-0.222
9,[N-]=[N+]=NC[C@H](Cc1ccccc1)NC(=O)c1ccccc1,-0.0269
10,COc1ccc([Si](C)(C)[C@H]2[C@H](CC(=O)N3Cc4ccccc4C[C@H]3CO)O[C@@]3(C(=O)N(Cc4ccc(N5C(=O)c6cccc7cccc5c67)cc4)c4ccccc43)[C@@H]2C)cc1,-0.124
11,COc1ccc([Si](C)(C)[C@H]2[C@H](CC(=O)N3CCC[C@H]3CO)O[C@@]3(C(=O)N(Cc4ccc(N5CCC5=O)cc4)c4ccccc43)[C@@H]2C)cc1,-0.0735
12,C=CCNC(=O)[C@H]1[C@@H]2C(=O)O[C@@H](c3ccccc3)[C@@H](c3ccccc3)N2[C@@H](c2ccc(OCCO)cc2)[C@]12C(=O)Nc1ccc(C#CCNC(N)=O)cc12,-0.0009
13,C=CCC(OC(C)=O)[C@@H]1[C@@H](N(Cc2cccc3ccccc23)C(=O)Cc2ccc(F)cc2)c2cc(OCCCO)ccc2N1C(=O)c1ccc(-c2ccccc2)cc1 (some centres not stated),-0.236
14,CC1CC/C=C\[C@H]2OC34C=CCN(CCN5CCOCC5)C(=O)[C@H]3N(C(C)CO)C(=O)[C@@H]4C2C(=O)O1 (some centres not stated),-0.199
15,C=CCN1C(=O)[C@]2(O[C@H](CCO)[C@@H]([Si](C)(C)c3ccc(OC)cc3)[C@@H]2C)c2cc(N3C(=O)COc4ccccc43)ccc21,-0.0134
16,CN(C)C(=O)[C@]1(CCS(=O)(=O)c2ccccc2)N=C(c2ccc(OCCCO)cc2)O[C@@H]1c1ccccc1,-0.034
17,Cc1ccccc1C(O)C1C=CC2C(=O)NC(=O)C2N1Nc1ccc(Cl)cc1Cl (configuration not stated),-0.0405
18,O=C1c2ccccc2[C@](Cc2ccccc2I)(C(=O)NC2CC2)[C@H](c2ccc(CO)cc2)N1Cc1ccccc1C(F)(F)F,-0.0735

row,Compound,composite z-score
1,Cc1ccc(C(C)CC(O)C2C=CC3C(=O)N(c4ccccc4)C(=O)C3N2Nc2ccc(C#N)cc2)o1 (configuration not stated),-0.0044
2,COc1ccc([Si](C)(C)[C@H]2[C@H](CCO)O[C@@]3(C(=O)N(Cc4ccccc4)c4ccc(N5C(=O)c6ccccc6Oc6ccccc65)cc43)[C@@H]2C)cc1,0.0431
3,COCCOC(=O)N1C(=O)[C@@]2(c3cc(C#CC4=CCCCC4)ccc31)[C@H](C(=O)N1CCCCCCC1)[C@H]1C(=O)O[C@H](c3ccccc3)[C@H](c3ccccc3)N1[C@@H]2c1ccc(OCCO)cc1,0.302
4,CC(C)[C@H]1NC(=O)[C@@]23C(=O)N[C@@H](Cc4ccccc4)C2[C@H](C)[C@@]2(C)O[C@H]2C3/C=C/C/C=C\CNC(=O)[C@H](Cc2ccccc2)NC1=O (some centres not stated),-0.158
5,CC(C)=CCCC(C)=CC(O)C1C=CC2C(=O)N(c3ccccc3)C(=O)C2N1Nc1ccccc1F (configuration not stated),-0.171
6,CC(C)C[C@@H]1NC(=O)CNC(=O)[C@@]23C(=O)N[C@@H](Cc4ccccc4)C2[C@H](C)[C@@]2(C)O[C@H]2C3/C=C/C/C=C\CNC1=O (some centres not stated),-0.147
7,COC(=O)[C@@]1(Cc2ccc(F)cc2)[C@H]2c3cc(C(=O)N(C)C)n(Cc4ccc(O)c(OC)c4)c3C[C@H]2CN1C(=O)c1ccccc1,0.0776
8,C=C(COC)C(=O)CC[C@@H](OC(=O)c1cccnc1)c1ccccc1OCCO,-0.096
9,CN(C)CCCNC(=O)[C@@H]1c2ccccc2C(=O)N(C2CCCCC2)[C@H]1c1ccc(CO)cc1,-0.0459
10,COc1cc(NN2C(C(O)c3ccc(I)cc3)C=CC3C(=O)N(c4ccccc4)C(=O)C32)cc(OC)c1OC (configuration not stated),0.136
11,Cc1ccc([C@H]2C(C(=O)O)=C[C@@H](C(C)(C)C)N2S(=O)(=O)c2ccc(C)cc2)cc1,0.058
12,CC(C)OC(=O)CC(=O)CC(O)c1ccc([N+](=O)[O-])cc1 (configuration not stated),0.093
13,NC(=O)N1C(=O)C2C(C1=O)C1C=C(CCCO)C2C(C2CC2)N1Cc1cccc(OC(F)(F)F)c1 (configuration not stated),-0.173
14,CC(CO)N1C(=O)[C@@H]2[C@H]3C(=O)OCC=C[C@H]3OC23C=CCN(c2ccc(Cl)cc2)C(=O)[C@@H]13 (some centres not stated),-0.178
15,NC(=O)[C@@H]1[C@H]2C(=O)O[C@H](c3ccccc3)[C@H](c3ccccc3)N2[C@H](c2ccc(OCCO)cc2)[C@@]12C(=O)Nc1ccc(C#CCCO)cc12,0.0973
16,CCOC(=O)C[C@H]1[C@H](OC(=O)c2ccc(C(=O)c3ccccc3)cc2)[C@@H](NC(=O)CC(C)C)c2cc(OCCCO)ccc2N1C(=O)Cc1ccc(OC)cc1,-0.0852
17,COCCCNC(=O)[C@@]1(c2ccc([N+](=O)[O-])cc2)CC(=O)N(CC23CC4CC(CC(C4)C2)C3)[C@@H]1c1ccc(CO)cc1I,-0.104
18,C=C(/C(=C/C[C@@H](OC(C)=O)c1ccc(CO)o1)c1cc(C(=O)OC)ccc1OC)C(C)C,0.0251
